Records with an inconclusive call do not appear. Where a call stands in place of a potency, no number is given. Calls of active or inactive are those of the source. The call rests on the fitted dose curve; in most records, active means well fitted cell-killing curve with a large enough effect; inconclusive means small, poorly fitted or top-dose-only effect; inactive means flat fitted curve, though single readings scatter.

This assay in a line: Cell Viability - Mesenchymal (AID 546).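 Further: cells exposed to compound for 40 hours before reading.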 The following applies: mesenchymal cells viability, qHTS; series mostly up to 91.7 µM. An excerpt:
NIH Chemical Genomics Center [NCGC]
NIH Molecular Libraries Screening Centers Network [MLSCN]
National Institutes of Environmental Health Sciences [NIEHS]
National Toxicology Program [NTP]
We have developed a 1536-well cell-based assay for quantitative high throughput screening (qHTS) against a number of cell lines to determine in vitro cytotoxicity of small molecules. This particular assay uses the kidney mesenchymal cell line which is derived from normal human renal glomeruli.
NCGC Assay Protocol Summary:
The CellTiter-Glo luminescent cell viability assay (Promega) is a homogeneous method to measure the number of viable cells in culture. The end point readout of this assay is based on quantitation of intracellular ATP, an indicator of metabolic activity, using the luciferase reaction. Luciferase catalyzes the oxidation of beetle Luciferin to oxyluciferin and light in the presence of ATP. The luminescent signal is proportional to amount of ATP present.
Using the CellTiter-Glo luminescent cell viability assay, the amount of cellular ATP was measured in the kidney mesenchymal cell line with complete culture medium following compound treatment for 40 hours. The assay was performed in opaque white Kalypsys 1536-well plates. In the screen, tamoxifen and doxorubicin were used as positive controls. Library compounds were measured for their ability to cause acute toxicity in the cell line, as reflected by a decrease in intracellular ATP levels, in a concentration-dependent manner. […] AC50 values were determined from concentration-response data modeled with the standard Hill equation.
qHTS protocol for CellTiter Glo kidney mesenchymal cells cellular assay
[Step] [Parameter] [Value] [Description]
1. Reagent; 5 uL; 1000 kidney mesenchymal cells/well
2. Time; 5 hr; 37 °C incubation
4. Controls; 23 nL; Tamoxifen 0.34 uM to 100 uM & Doxorubicin 0.02 nM to 100 uM
5. Time; 40 hr; 37 °C incubation
6. Reagent; 5 uL; CellTiter Glo reagent
7. Time; 20 min; Room Temperature
8. Detection; Luminescence; Viewlux plate reader
Keywords: cell viability, cytotoxicity, Kidney mesenchymal cell line, luminescence, NTPHTS, NTPHTS_NCGC, NIEHS, EPA, DSSTox, MLSMR, MLSCN, NIH Roadmap, qHTS, NCGC
A general note: qHTS replaces the single test concentration by a dilution series.
As to `CCN(C(=O)N(CC)c1ccccc1)c1ccccc1`, the Potency entry was “inactive”.
Under `CCN(CC)c1cccc(O)c1` stands “inactive”; under `CC(C)(C)c1ccc(OCC2CO2)cc1` (stereo not given), “inactive”; under `Cc1ccc(Cl)cc1`, “inactive”.
The same measure for `C=Cc1ccccc1C=C`: “inactive”; for `C=CCCCCCC`: “inactive”.
For the molecule `BrC(Br)C(Br)Br`, the Potency result is “inactive”.
In the case of `Nc1cccc(C(F)(F)F)c1`, the Potency entry is “inactive”.
Turning to `CC(C)(O)C(=O)O`, the Potency result was “inactive”.
Turning to `Cc1nc2ccc(Cl)cc2[nH]1`, the Potency entry was “inactive”.
With `COC(=O)CC#N`, the Potency entry is “inactive”.
Under `CCCOCC(C)O` (stereo not given) stands “inactive”.
Under `COc1ccc(N)c(C)c1` stands “inactive”; under `CC(=O)c1ccccn1`, “inactive”.
Under `CC(=O)CC(C)C` stands “inactive”.
For the molecule `Cc1ccccc1C#N`, the Potency entry is “inactive”.
Turning to `CCOc1cc(OCC)c(C(C)=O)cc1OCC`, the Potency entry is “inactive”.
The same measure for `CC1CCCO1` (stereo not given): “inactive”.
On to `COc1ccc(N=[N+]([O-])c2ccc(OC)cc2)cc1`, for which the Potency result is “inactive”.
As to `Cc1cc(C)cc(N)c1`, the Potency result is “inactive”.
Under `CC(=O)Nc1ccc(C)cc1` stands “inactive”; under `CCOc1cccc(N)c1`, “inactive”; under `CCCCC(CC)CO` (stereo not given), “inactive”.
Under `O=C(O)c1ccc(C(=O)O)cc1` stands “inactive”.
The same measure for `c1ccsc1`: “inactive”; for `COc1cccc2sc(N)nc12`: “inactive”; for `Cc1ccccc1C(=O)O`: “inactive”.
In the case of `N#Cc1ccccc1`, the Potency entry was “inactive”.
Turning to `CCC(C)(C)C`, the Potency entry is “inactive”.
With `C[C@@H]1CC2(OC[C@]3(C)O[C@H]23)O[C@H]2C[C@@]3(C)[C@@H]4CC[C@H]5C(C)(C)C(O[C@@H]6OC[C@@H](O)[C@H](O)[C@H]6O)CC[C@@]56C[C@@]46CC[C@]3(C)[C@@H]12` (stereo not given in full), the Potency entry is “inactive”.
The same measure for `CC1(N)CCC(C(C)(C)N)CC1` (stereo not given): “inactive”; for `C[C@@H]1O[C@@H](O[C@@H]2[C@@H](O)[C@H](OCCc3ccc(O)c(O)c3)O[C@H](CO[C@@H]3O[C@H](CO)[C@@H](O)[C@H](O)[C@H]3O)[C@H]2OC(=O)/C=C/c2ccc(O)c(O)c2)[C@H](O)[C@H](O)[C@H]1O`: “inactive”; for `CC(=O)OCCC(C)C`: “inactive”.
The same measure for `Cc1ccc(C)o1`: “inactive”.
For the molecule `O=C(O)c1c(Cl)cccc1Cl`, the Potency result was “inactive”.
In the case of `Cc1cc([N+](=O)[O-])ccc1N`, the Potency entry is “inactive”.
On to `Cc1ccc(C(=O)O)cc1`, for which the Potency result is “inactive”.
Under `FB(F)F` stands “inactive”; under `Cc1ccc2c(c1[N+](=O)[O-])C(=O)c1ccccc1C2=O`, “inactive”.
Regarding `CC=C(Cl)Cl`, the Potency entry was “inactive”.

Source of the values: PubChem BioAssay (NCATS).
